From PubChem BioAssay AID540359 (Broad Institute, 2011)
Measured potencies and affinities stand elsewhere. The source made the active and inactive calls. How the calls were made is not given here.

What follows are compounds tested against UDP-galactopyranose mutase (Mycobacterium tuberculosis (strain ATCC 25618 / H37Rv)) (UniProt P9WIQ1) (assay: UDP galactopyranose mutase inhibitors, Mycobacterium tuberculosis, cherry pick dose confirmation (AID 540359)). Conditions: purified UGM enzyme, plate reader activity; series mostly up to 50 µM; activity change, negative = inhibition: at the top concentration.
Chain of UDP-galactopyranose mutase (Mycobacterium tuberculosis (strain ATCC 25618 / H37Rv)) (P9WIQ1 whole entry, looked up): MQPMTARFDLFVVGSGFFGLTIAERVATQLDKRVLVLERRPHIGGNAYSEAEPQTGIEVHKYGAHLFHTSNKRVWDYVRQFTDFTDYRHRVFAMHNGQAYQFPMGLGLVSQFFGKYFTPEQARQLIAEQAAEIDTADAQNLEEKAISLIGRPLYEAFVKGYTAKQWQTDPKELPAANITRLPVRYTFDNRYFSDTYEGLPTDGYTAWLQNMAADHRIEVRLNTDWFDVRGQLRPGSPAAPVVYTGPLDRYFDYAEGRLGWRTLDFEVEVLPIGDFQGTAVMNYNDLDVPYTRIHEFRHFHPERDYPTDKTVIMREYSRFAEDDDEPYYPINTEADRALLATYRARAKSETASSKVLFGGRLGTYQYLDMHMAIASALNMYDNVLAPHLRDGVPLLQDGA

Row | Structure (SMILES) | activity change, negative = inhibition
1 | CCCC(=O)Nc1ccc(Cc2ccc(NC(=O)CCC)c(C(=O)O)c2)cc1C(=O)O | -4.98% (inactive)
2 | C=CCn1ccc(=NC=C(C#N)C#N)c2ccccc21 | -3.63% (inactive)
3 | O=c1[nH]c(=O)n(-c2ccc(F)cc2)c(O)c1/C=C1\C=Nc2ccccc21 | 14.2% (inactive)
4 | NC(=O)c1c(NC(=O)C2COc3ccccc3O2)sc2c1CCN(Cc1ccccc1)C2 (stereo unspecified) | -1.94% (inactive)
5 | O=C(OCc1ccc(Br)cc1)c1cnc(Cl)c(Cl)c1 | -1.03% (inactive)
6 | CCN(CC)CCCNC(=O)c1cc(Sc2nnc(C)s2)nc2ccccc12 | -0.597% (inactive)
7 | COc1cccc2c(=O)cn[nH]c12 | -12.8% (inactive)
8 | O=C1C2C3C=CC(C3)C2C(=O)N1CCN1CCN(S(=O)(=O)c2ccc3ccccc3c2)CC1 (stereo unspecified) | -0.268% (inactive)
9 | COc1ccc2c(c1)c1nc3ccccc3nc1n2CC(=O)OC(C)C | -3.78% (inactive)
10 | N#Cc1c(-c2ccccc2)ccnc1Oc1ccccc1 | -3.15% (inactive)
11 | COC(=O)C1=CC(C(=O)c2cccs2)=NN(c2ccc(OC)cc2)C1C(=O)OC (stereo unspecified) | -9.84% (inactive)
